# Measurements: PubChem BioAssay AID1159580 (chemical genetic matrix, 2015)
# The campaign covered roughly 5,500 compounds. About 2,000 (36%) were called active. Not shown: some 18% with an inconclusive outcome. This is one part of the list. A number with no mark means an inactive call. Cut-off read from the data, not from the text of the source: active = normalized growth mostly below about 0.91 (no sharp cut-off); inconclusive = no clear call, values can overlap the other calls; inactive = mostly above about 0.92.
# Experiment: chemical genetic growth profiling, strain panel (AID 1159580);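 note: tested at 20 µM; growth read once vehicle control cultures reached saturation at 30 °C; 1 = growth at the plate median or of vehicle wells; lower values mean less growth of the strain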
# Conditions: growth OD
# [1] = S. cerevisiae deletion strains, locus YDL101C, strain DUN1, hits give low values
# [2] = S. cerevisiae deletion strains, locus YHR030C, strain SLT2, hits give low values
compound,measurement,setting,value
O=[N+]([O-])c1ccc(OCCO)c([N+](=O)[O-])c1,normalized growth,"S. cerevisiae deletion strains, locus YAL013W, strain DEP1, hits give low values",1
same,normalized growth,"S. cerevisiae deletion strains, locus YBR229C, strain ROT2, hits give low values",0.978
same,normalized growth,"S. cerevisiae deletion strains, locus YCL061C, strain MRC1, hits give low values",1.04
same,normalized growth,[1],1.01
same,normalized growth,"S. cerevisiae deletion strains, locus YDR150W, strain NUM1, hits give low values",0.981
same,normalized growth,"S. cerevisiae deletion strains, locus YEL061C, strain CIN8, hits give low values",0.954
same,normalized growth,"S. cerevisiae deletion strains, locus YGR078C, strain PAC10, hits give low values",1.02
same,normalized growth,[2],1.23
same,normalized growth,"S. cerevisiae deletion strains, locus YHR087W, strain rtc3, hits give low values",0.991
same,normalized growth,"S. cerevisiae deletion strains, locus YJL187C, strain SWE1, hits give low values",0.991
same,normalized growth,"S. cerevisiae deletion strains, locus YJR043C, strain POL32, hits give low values",1.01
same,normalized growth,"S. cerevisiae deletion strains, locus YJR075W, strain HOC1, hits give low values",1.03
same,normalized growth,"S. cerevisiae deletion strains, locus YKL190W, strain CNB1, hits give low values",1
same,normalized growth,"S. cerevisiae deletion strains, locus YLR039C, strain RIC1, hits give low values",1.18
same,normalized growth,"S. cerevisiae deletion strains, locus YLR058C, strain SHM2 (second series), hits give low values",0.998
same,normalized growth,"S. cerevisiae deletion strains, locus YLR085C, strain ARP6, hits give low values",1
same,normalized growth,"S. cerevisiae deletion strains, locus YLR262C, strain YPT6, hits give low values",1.14
same,normalized growth,"S. cerevisiae deletion strains, locus YML094W, strain GIM5, hits give low values",1
same,normalized growth,"S. cerevisiae deletion strains, locus YMR219W, strain ESC1, hits give low values",0.993
same,normalized growth,"S. cerevisiae deletion strains, locus YMR263W, strain SAP30, hits give low values",1.01
same,normalized growth,"S. cerevisiae deletion strains, locus YNL153C, strain GIM3, hits give low values",1.01
same,normalized growth,"S. cerevisiae deletion strains, locus YNL298W, strain CLA4 (second series), hits give low values",0.987
same,normalized growth,"S. cerevisiae deletion strains, locus YNL322C, strain KRE1, hits give low values",0.982
same,normalized growth,"S. cerevisiae deletion strains, locus YNR030W, strain Alg12, hits give low values",0.997
same,normalized growth,"S. cerevisiae deletion strains, locus YOL006C, strain TOP1, hits give low values",1.01
same,normalized growth,"S. cerevisiae deletion strains, locus YPL055C, strain LGE1, hits give low values",0.989
same,normalized growth,"S. cerevisiae deletion strains, locus YPL241C, strain CIN2, hits give low values",0.996
same,normalized growth,"S. cerevisiae deletion strains, locus YPR135W, strain CTF4, hits give low values",1.11
same,normalized growth,"S. cerevisiae strains, strain wild type, hits give low values",0.986
O=[N+]([O-])c1ccc(ON=C2CCCCC2)c([N+](=O)[O-])c1,normalized growth,"S. cerevisiae deletion strains, locus YAR019C, strain CDC15, hits give low values",0.982
same,normalized growth,"S. cerevisiae deletion strains, locus YBL105C, strain PKC1, hits give low values",0.998
same,normalized growth,"S. cerevisiae deletion strains, locus YBR135W, strain CKS1, hits give low values",0.997
same,normalized growth,"S. cerevisiae deletion strains, locus YBR136W, strain MEC1, hits give low values",0.996
same,normalized growth,"S. cerevisiae deletion strains, locus YBR160W, strain CDC28, hits give low values",0.997
same,normalized growth,"S. cerevisiae deletion strains, locus YDL017W, strain CDC7, hits give low values",0.995
same,normalized growth,"S. cerevisiae deletion strains, locus YDL028C, strain MPS1, hits give low values",0.988
same,normalized growth,[1],0.876 (active)
same,normalized growth,"S. cerevisiae deletion strains, locus YDL108W, strain KIN28, hits give low values",1
same,normalized growth,"S. cerevisiae deletion strains, locus YDL132W, strain cdc53, hits give low values",0.981
same,normalized growth,"S. cerevisiae deletion strains, locus YDL214C, strain PRR2, hits give low values",0.875
same,normalized growth,"S. cerevisiae deletion strains, locus YDR052C, strain DBF4, hits give low values",0.904 (active)
same,normalized growth,"S. cerevisiae deletion strains, locus YDR054C, strain cdc34, hits give low values",0.981
same,normalized growth,"S. cerevisiae deletion strains, locus YDR226W, strain ADK1, hits give low values",0.987
same,normalized growth,"S. cerevisiae deletion strains, locus YDR477W, strain SNF1, hits give low values",0.827
same,normalized growth,"S. cerevisiae deletion strains, locus YER123W, strain YCK3, hits give low values",0.722
same,normalized growth,"S. cerevisiae deletion strains, locus YER133W, strain GLC7, hits give low values",0.786
same,normalized growth,"S. cerevisiae deletion strains, locus YFL009W, strain cdc4, hits give low values",0.975
same,normalized growth,"S. cerevisiae deletion strains, locus YFL029C, strain CAK1, hits give low values",0.987
same,normalized growth,"S. cerevisiae deletion strains, locus YFR003C, strain YPI1, hits give low values",0.999
same,normalized growth,"S. cerevisiae deletion strains, locus YFR019W, strain FAB1, hits give low values",0.887
same,normalized growth,"S. cerevisiae deletion strains, locus YFR028C, strain CDC14, hits give low values",0.983
same,normalized growth,"S. cerevisiae deletion strains, locus YGR040W, strain KSS1, hits give low values",0.84
same,normalized growth,"S. cerevisiae deletion strains, locus YGR052W, strain FMP48, hits give low values",0.877
same,normalized growth,"S. cerevisiae deletion strains, locus YGR092W, strain DBF2, hits give low values",0.602
same,normalized growth,[2],0.608 (active)
same,normalized growth,"S. cerevisiae deletion strains, locus YHR079C, strain IRE1, hits give low values",0.721
same,normalized growth,"S. cerevisiae deletion strains, locus YHR082C, strain KSP1, hits give low values",0.966
same,normalized growth,"S. cerevisiae deletion strains, locus YHR205W, strain SCH9, hits give low values",0.448 (active)
same,normalized growth,"S. cerevisiae deletion strains, locus YIL147C, strain SLN1, hits give low values",0.984
same,normalized growth,"S. cerevisiae deletion strains, locus YJL095W, strain BCK1, hits give low values",0.568
same,normalized growth,"S. cerevisiae deletion strains, locus YJL128C, strain PBS2, hits give low values",0.995
same,normalized growth,"S. cerevisiae deletion strains, locus YJL157C, strain FAR1, hits give low values",0.84
same,normalized growth,"S. cerevisiae deletion strains, locus YJR016C, strain ILV3, hits give low values",0.981
same,normalized growth,"S. cerevisiae deletion strains, locus YJR066W, strain TOR1 (second series), hits give low values",0.429 (active)
same,normalized growth,"S. cerevisiae deletion strains, locus YJR066W, strain TOR1, hits give low values",0.801
same,normalized growth,"S. cerevisiae deletion strains, locus YKL048C, strain ELM1, hits give low values",0.783 (active)
same,normalized growth,"S. cerevisiae deletion strains, locus YKL067W, strain YNK1, hits give low values",0.853
same,normalized growth,"S. cerevisiae deletion strains, locus YKL101W, strain HSL1, hits give low values",0.879
same,normalized growth,"S. cerevisiae deletion strains, locus YKL193C, strain SDS22, hits give low values",0.988
same,normalized growth,"S. cerevisiae deletion strains, locus YKL203C, strain TOR2, hits give low values",0.797
same,normalized growth,"S. cerevisiae deletion strains, locus YLR113W, strain HOG1, hits give low values",0.749 (active)
same,normalized growth,"S. cerevisiae deletion strains, locus YLR133W, strain CKI1, hits give low values",0.88
same,normalized growth,"S. cerevisiae deletion strains, locus YLR403W, strain SFP1, hits give low values",0.798
same,normalized growth,"S. cerevisiae deletion strains, locus YML070W, strain DAK1, hits give low values",0.852
same,normalized growth,"S. cerevisiae deletion strains, locus YMR001C, strain CDC5, hits give low values",0.989
same,normalized growth,"S. cerevisiae deletion strains, locus YMR205C, strain PFK2 (second series), hits give low values",0.865
same,normalized growth,"S. cerevisiae deletion strains, locus YMR277W, strain FCP1, hits give low values",0.989
same,normalized growth,"S. cerevisiae deletion strains, locus YNL006W, strain LST8, hits give low values",0.991
same,normalized growth,"S. cerevisiae deletion strains, locus YNL020C, strain ARK1, hits give low values",0.881
same,normalized growth,"S. cerevisiae deletion strains, locus YNL161W, strain CBK1, hits give low values",0.984
same,normalized growth,"S. cerevisiae deletion strains, locus YNL183C, strain NPR1, hits give low values",0.795
same,normalized growth,"S. cerevisiae deletion strains, locus YNL207W, strain RIO2, hits give low values",0.969
same,normalized growth,"S. cerevisiae deletion strains, locus YNL222W, strain SSU72, hits give low values",1
same,normalized growth,"S. cerevisiae deletion strains, locus YNL307C, strain MCK1 (second series), hits give low values",0.699
same,normalized growth,"S. cerevisiae deletion strains, locus YOL078W, strain AVO1, hits give low values",0.993
same,normalized growth,"S. cerevisiae deletion strains, locus YOL136C, strain PFK27, hits give low values",0.878
same,normalized growth,"S. cerevisiae deletion strains, locus YOR061W, strain CKA2, hits give low values",0.865
same,normalized growth,"S. cerevisiae deletion strains, locus YOR119C, strain RIO1, hits give low values",0.839
same,normalized growth,"S. cerevisiae deletion strains, locus YOR231W, strain MKK1, hits give low values",0.776
same,normalized growth,"S. cerevisiae deletion strains, locus YOR329C, strain SCD5, hits give low values",0.994
same,normalized growth,"S. cerevisiae deletion strains, locus YPL031C, strain PHO85, hits give low values",0.808
same,normalized growth,"S. cerevisiae deletion strains, locus YPL153C, strain RAD53, hits give low values",0.774
same,normalized growth,"S. cerevisiae deletion strains, locus YPL204W, strain HRR25, hits give low values",0.74
same,normalized growth,"S. cerevisiae deletion strains, locus YPL209C, strain IPL1, hits give low values",0.983
same,normalized growth,"S. cerevisiae deletion strains, locus YPL256C, strain CLN2, hits give low values",0.765 (active)
same,normalized growth,"S. cerevisiae deletion strains, locus YPR025C, strain CCL1, hits give low values",1
same,normalized growth,"S. cerevisiae deletion strains, locus YPR106W, strain ISR1, hits give low values",0.976
same,normalized growth,"S. cerevisiae deletion strains, locus YPR111W, strain DBF20, hits give low values",0.974
same,normalized growth,"S. cerevisiae deletion strains, strain NNK1, hits give low values",0.975
same,normalized growth,"S. cerevisiae deletion strains, strain TSCII, hits give low values",0.968
